Screening results deposited in PubChem by The Scripps Research Institute Molecular Screening Center.
PP5 primary – blocks human protein phosphatase 5 activity; inhibition, % at 6.7 µM; P53041; hit rate 0.18% among 320,000; purified PP5c, OMFP substrate fluorescence;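 active means inhibition above the campaign's mean inhibition across all tested compounds plus 3 SD, cut at about 9.5% in these data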;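 further: 0% = DMSO only and 100% = 100 µM cantharidin control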
EBNA-1 inh – blocks EBNA-1 binding to DNA; inhibition, % at 14.8 µM; EBNA-1 DNA binding, fluorescence polarization; hit rate 0.34% among 300,000; in the data active means inhibition above about 28%
MsrA inh – inhibitors of bovine MsrA. purified bovine MsrA, absorbance read-out. inhibition, % at 15.5 µM. hit rate 0.75% among 360,000. AID 651718;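 further: 0% = vehicle wells with enzyme and 100% = reference inhibitor wells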
PP1 counter – blocks human PP1-alpha phosphatase, a PP5 counter-screen. AID 2235. purified PP1alpha, OMFP fluorescence. inhibition, % at 6.7 µM. hit rate 0.9% among 320,000. P62136;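 active means inhibition above the mean inhibition of all tested compounds plus 3 SD, computed separately for each screening campaign, cut at about 15% in these data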
ZTA counter – counter-screen for EBNA-1 inhibitors: inhibitors of Epstein-Barr virus ZTA; P03206; ZTA-DNA binding, fluorescence polarization; inhibition, % at 11 µM; hit rate 0.15% among 320,000; in the data active means inhibition above about 33%
Target sequence (P03206 whole entry, looked up): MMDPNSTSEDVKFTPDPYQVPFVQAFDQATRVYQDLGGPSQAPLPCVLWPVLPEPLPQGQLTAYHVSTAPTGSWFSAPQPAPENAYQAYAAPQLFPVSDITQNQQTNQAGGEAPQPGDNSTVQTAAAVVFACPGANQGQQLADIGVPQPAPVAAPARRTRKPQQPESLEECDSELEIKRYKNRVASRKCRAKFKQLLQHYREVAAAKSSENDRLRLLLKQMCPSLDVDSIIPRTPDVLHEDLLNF
MsrA act – bovine methionine sulfoxide reductase A activation. purified bovine MsrA, absorbance read-out. activation, % at 10.6 µM. hit rate 0.3% among 360,000. AID 602163; in the data active means activation above about 7.5%;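 further: 0% = vehicle and 100% = reference activator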
MsrA conf – bovine MsrA inhibition, confirmed; shares compounds with MsrA inh; purified bovine MsrA, absorbance read-out; inhibition, % at 15.5 µM; hit rate 41% among 2,300; AID 651822;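 further: coupled to thioredoxin reductase with NADPH and selenocystamine and DMSO as substrate; 0% = vehicle only and 100% = full effect of reference inhibitor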
Numbers without * were called inactive. Compounds with a hit are over-represented: about 2.3% of the library has one in this group of screens. Unless noted, no stated cut-off is given here; in the data, active means inhibition above about 4.5%; inactive means the rest.

`C[C@H]1[C@H](c2ccccc2)Oc2ccc(Cl)cc2S(=O)(=O)N1C[C@@H]1CCCN1C(=O)OC(C)(C)C` gave MsrA inh -0.8.
For CC(OC(=O)CC1CCCCC1)C(=O)Nc1ccc(F)cc1 (configuration not stated) the results were PP5 primary -3.6, EBNA-1 inh -9.0, MsrA inh -0.1, PP1 counter -0.8, ZTA counter -11.2 and MsrA act -1.2.
`CCOc1cc(/C=C2\C(=O)ON=C2c2ccccc2)cc(Br)c1O` gave PP5 primary 0.8, EBNA-1 inh 3.6, MsrA inh 4.3, PP1 counter 1.4, ZTA counter 3.5 and MsrA act -7.6.
Screening CCOC(=O)C1=CN(Cc2ccco2)S(=O)(=O)N(C)C1CC (configuration not stated) returned MsrA inh -0.2 and MsrA act -1.7.
Screening Cc1nnc(C)n1/N=C/c1ccc(-c2ccccc2Cl)o1 returned PP5 primary 2.5, EBNA-1 inh -14.9, MsrA inh 5.2*, PP1 counter 1.5, ZTA counter -4.6, MsrA act -2.7 and MsrA conf 4.9*.
`Cc1ccc(C(=O)N/N=C\c2ccc([N+](=O)[O-])o2)cn1` gave PP5 primary -0.7, EBNA-1 inh 2.0, MsrA inh 1.0, PP1 counter -1.9, ZTA counter -1.0 and MsrA act -4.1.
Cc1ccc(S(=O)(=O)N2CCOCC2)cc1NC(=O)COc1ccc(C(=O)c2ccccc2)cc1 was read as PP5 primary 0.9, MsrA inh 0.0, PP1 counter -1.0, ZTA counter 2.3 and MsrA act -2.1.
For O=C(Cc1ccccc1)c1c[nH]c(C(=O)NCCCn2ccnc2)c1 the results were PP5 primary 0.0, EBNA-1 inh -13.0, MsrA inh -0.9, PP1 counter -3.9 and ZTA counter -4.6.
`Nc1ccc(-c2nc3c(Cl)c(N)ccc3[nH]2)cc1` gave PP5 primary -4.3, EBNA-1 inh 6.8, MsrA inh 5.3*, PP1 counter -1.7, ZTA counter 25.5, MsrA act -10.1 and MsrA conf 4.4.
C=CCNC(=O)c1onc(CSc2cccc(C)c2)c1C(=O)O was read as PP5 primary -0.2, EBNA-1 inh 8.2, MsrA inh -0.8, PP1 counter -0.6, ZTA counter -1.2 and MsrA act 4.3.
For CCS(=O)(=O)Nc1ccc(C2=NN(C(=O)c3ccco3)C(c3ccco3)C2)cc1 (configuration not stated) the results were PP5 primary 0.3, EBNA-1 inh -14.7, MsrA inh 5.1*, PP1 counter 0.1, ZTA counter -4.4, MsrA act -0.5 and MsrA conf 3.1.
CCOC(=O)c1cc(C(=O)OCC)c(=O)[nH]c1N1CCCCC1 was read as PP5 primary 0.9, EBNA-1 inh -7.4, MsrA inh 7.5*, PP1 counter 0.8, ZTA counter 1.5, MsrA act -5.3 and MsrA conf 3.1.
Cc1ccc(C(=O)NCC(=O)NCC(=O)OCC(=O)c2ccc(F)cc2)cc1 was read as PP5 primary -3.3, EBNA-1 inh -2.2, MsrA inh 51.6*, PP1 counter -3.0, ZTA counter -3.6, MsrA act -3.6 and MsrA conf 0.2.
CCOC(=O)N1CCN(C(=O)CN(C2CCCCC2)S(=O)(=O)c2ccc(C)cc2)CC1 was read as PP5 primary 2.0, EBNA-1 inh 2.0, MsrA inh -0.5, PP1 counter 8.2, ZTA counter 0.0 and MsrA act -1.8.
For COC(=O)c1[nH]c2cc(OC)c(OC)cc2c1NC(=O)Oc1ccccc1 the results were PP5 primary 3.1, EBNA-1 inh -3.7, MsrA inh 5.0*, PP1 counter -0.2, ZTA counter -24.0, MsrA act -4.0 and MsrA conf 1.0.
Cc1ncc(CO)c(CNc2ccc(-c3nc4ccccc4[nH]3)cc2)c1O was read as MsrA inh 6.4*, MsrA act -5.5 and MsrA conf 5.2*.
`NS(=O)(=O)c1ccc(-c2ccc(C=O)o2)cc1` gave PP5 primary 0.2, EBNA-1 inh -6.7, MsrA inh 4.7*, PP1 counter -3.1, ZTA counter -6.5, MsrA act -12.2 and MsrA conf 3.0.
`CN(C)CCCN1C(=O)c2cccc3c([N+](=O)[O-])ccc(c23)C1=O` gave PP5 primary -1.0, EBNA-1 inh 6.0, MsrA inh 18.0*, PP1 counter -4.8, ZTA counter 18.5, MsrA act -7.0 and MsrA conf 10.3*.
